Only some compounds are listed: those with a hit (about 3% of all), similar ones and a draw of the others.
PPC-1+TRAIL kill: PPC-1 cancer cell killing with TRAIL present; hit rate 0.41% among 220,000; cell killing (% activity), % at 4 µM or 5 µM; AID 1443; PPC-1 cells + TRAIL, ATPLite viability luminescence;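 active = cell killing above 50% in the first pass at 4 µM, then a duplicate retest at 5 µM averaging 50% or more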;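 also: plate controls were cells with TRAIL plus DMSO for no effect and medium-only wells lacking cells for full effect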
SENP8 block-1: SENP8 protease inhibition; purified SENP8, Z-RLRGG-aminoluciferin cleavage, luminescence; inhibition, % at 10 µM; hit rate 1.2% among 330,000; in the data active = inhibition above about 50%
Target sequence (Q96LD8 whole entry, looked up): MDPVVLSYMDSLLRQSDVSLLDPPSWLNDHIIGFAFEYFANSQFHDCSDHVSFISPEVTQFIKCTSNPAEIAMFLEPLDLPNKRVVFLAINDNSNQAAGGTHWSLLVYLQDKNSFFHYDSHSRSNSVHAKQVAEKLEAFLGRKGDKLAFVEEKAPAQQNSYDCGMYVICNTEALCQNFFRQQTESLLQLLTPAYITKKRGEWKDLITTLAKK
SENP7 inh: inhibitors of human SENP7 protease | Q9BQF6 | recombinant SENP7, Z-RLRGG-aminoluciferin luminescence, 40 min | inhibition, % at 5 µM | hit rate 1.5% among 330,000;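 active = inhibition above about 50% at the single test dose, limit read from the data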;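 also: plate controls were DMSO with enzyme for no effect and no enzyme buffer wells for full effect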
SENP8 block-2: blocks human SENP8 cleavage of Nedd8 substrate. Q96LD8. recombinant SENP8, Nedd8 substrate fluorescence. inhibition, % at 20 µM. hit rate 0.64% among 360,000; in the data active = inhibition mostly above about 40%, no sharp cut-off; inactive = mostly below about 27%
TRAIL sens C8: caspase-8 TRAIL sensitization | NB7+C8 cells + TRAIL, ATPlite viability luminescence | inhibition (viability loss, TRAIL sensitization), % at 10 µM | hit rate 1% among 360,000;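 active = compounds causing at least 50% loss of cell viability in the single-dose screen, relative to plate controls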
SENP6 block: SENP6 protease inhibition | Q9GZR1 | Recombinant SENP6 catalytic domain, aminoluciferin luminescence | inhibition, % at 10 µM | hit rate 1.8% among 330,000 | AID 2599;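 active = inhibition above about 50% at the single tested dose, limit read from the data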;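 also: plate controls were DMSO wells with enzyme for no effect and DMSO wells lacking enzyme for full effect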
PPC-1 tox: kills PPC-1 cells. shares compounds with PPC-1+TRAIL kill. PPC-1 viability, ATPlite luminescence, overnight. cytotoxicity, % at 5 µM. hit rate 50% among 1,200. AID 1447;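 active = reconfirmed compounds whose average cytotoxicity reaches 50% or more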;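 also: 0% = DMSO-treated cells and 100% = wells holding medium but no cells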
SENP8 confirm: human SENP8 inhibition, confirmed; shares compounds with SENP7 inh; Recombinant SENP8, Z-RLRGG-aminoluciferin luminescence, 60 min; inhibition, % at 12.5 µM; hit rate 40% among 6,200; AID 488912;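 active = mean inhibition across replicates above about 50%, limit read from the data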
SENP6 conf: confirmation of human SENP6 protease inhibitors | shares compounds with SENP7 inh | recombinant SENP6, Z-RLRGG-aminoluciferin luminescence | inhibition, % at 12.5 µM | AID 488915 | hit rate 58% among 6,200
SENP7 conf: confirmation of human SENP7 protease inhibitors; inhibition, % at 12.5 µM; AID 488917; shares compounds with SENP7 inh; recombinant SENP7, Z-RLRGG-aminoluciferin luminescence, 40 min; hit rate 69% among 6,200
Casp3 select: inhibits human caspase-3 in SENP selectivity test; shares compounds with SENP7 inh; purified caspase-3, Z-DEVD-aminoluciferin luminescence, 60 min; inhibition, % at 12.5 µM; hit rate 60% among 6,200;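 active = mean inhibition above about 50%, limit read from the data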;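 also: plate controls were enzyme with DMSO for no effect and wells without caspase-3 for full effect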
Target sequence (P42574 28-227 limits assumed): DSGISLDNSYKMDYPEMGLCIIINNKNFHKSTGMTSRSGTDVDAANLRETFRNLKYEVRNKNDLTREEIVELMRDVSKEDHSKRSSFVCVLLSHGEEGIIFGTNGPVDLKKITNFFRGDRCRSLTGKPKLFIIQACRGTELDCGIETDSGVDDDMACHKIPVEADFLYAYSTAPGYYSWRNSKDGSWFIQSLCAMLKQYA
SENP luc ctr: interferes with luciferase luminescence in SENP counter-screen | shares compounds with SENP7 inh | Pre-incubated SENP8/Z-RLRGG-aminoluciferin, luciferase luminescence interference | inhibition, % at 12.5 µM | hit rate 39% among 6,200 | AID 488919;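 active = mean inhibition above about 50% when retested at one dose, limit read from the data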;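 also: plate controls were DMSO wells with completed reaction for no effect and substrate without enzyme for full effect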
Active calls of the source: *; i = inactive; / = not tested or not shown.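 The calls were made as follows, unless noted: active = mean inhibition above about 50% in the one-dose retest (limit read from the data); inactive = the rest.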

SMILES	PPC-1+TRAIL kill	SENP8 block-1	SENP7 inh	SENP8 block-2	TRAIL sens C8	SENP6 block	PPC-1 tox	SENP8 confirm	SENP6 conf	SENP7 conf	Casp3 select	SENP luc ctr
COCCn1c(C)cc(C2=NNC(=NC3CC3)SC2)c1C	89*	82*	7	5	78*	75*	88*	95*	96*	101*	98*	68*
CCCCn1nnnc1SCC(=O)NC1CCCCC1	/	3	-8	0	-2	-9	/	/	/	/	/	/
O=C1CC(c2ccccc2)Cc2nc(N3CCc4ccccc43)ncc21 (stereo unspecified)	/	-2	-2	-270	-9	-5	/	/	/	/	/	/
Cc1ccsc1/C=N/NC(=O)c1ccc2c(c1)OCCO2	54*	65*	83*	7	76*	79*	63*	84*	79*	95*	90*	81*
Cc1ccc(/C=C/c2nc3ccccc3s2)s1	85*	86*	10	-114	67*	92*	83*	97*	100*	103*	95*	78*
CCOC(=O)CNC(=O)CSc1ccc(-c2nc3ccccc3[nH]2)cn1	/	-15	-2	-264	-7	-12	/	/	/	/	/	/
CCCc1nc(SCC(=O)c2ccc3c(c2)NC(=O)CO3)[nH]c(=O)c1CC	/	/	/	5	-5	/	/	/	/	/	/	/
O=C(/C=C/Nc1ccc(F)cc1F)c1ccco1	90*	87*	90*	-168	92*	87*	89*	91*	97*	101*	96*	85*
O=C1c2ccccc2C(=O)C1c1ccnc2ccccc12	86*	85*	99*	28	90*	79*	87*	84*	89*	100*	94*	21
COc1cccc(NC(=O)CN(C)C(=O)c2csc3c2CCCC3)c1	/	-8	3	-2	-1	-8	/	/	/	/	/	/
C/C(=N\NC(=O)c1n[nH]c2c1CCC2)c1ccco1	40	55*	60*	9	64*	69*	40	12	68*	91*	91*	65*
COc1cccc(C(=O)Nc2nc3ccccc3[nH]2)c1	71*	90*	95*	-1	83*	94*	73*	6	93*	102*	96*	17
O=C(CSCc1ccc(Cl)cc1)Nc1cc([N+](=O)[O-])ccc1O	5	1	-1	22	6	-14	/	/	/	/	/	/
COC(=O)c1ccc2nc(-c3ccc4c(c3)OCO4)cn2c1	63*	50	78*	-404	70*	-1	63*	16	17	40	58*	20
CCOc1ccc(C(=O)Nc2cccc(C)n2)cc1	51*	80*	91*	19	57*	87*	52*	-9	83*	98*	94*	87*
CC[C@H](C)[C@H]1CNC(=O)C(=O)N1CC1CCN(CCCc2ccc(OC)c(OC)c2)CC1	/	/	/	1	-16	/	/	/	/	/	/	/
CCCCCN1C=CC(=C2C(=O)c3ccccc3C2=O)C=C1	94*	96*	97*	24	96*	96*	94*	94*	96*	100*	96*	46
CCOc1ccc(C(=O)Nn2cnnc2)cc1	18	-2	0	11	2	-13	/	/	/	/	/	/
Cc1ccc(/C=C(\C#N)c2nc3ccccc3[nH]2)s1	51*	13	84*	-22	61*	23	57*	40	31	93*	74*	61*
CC(C)COc1ccc(-c2nnc(-c3ccncc3)o2)cc1	14	27	57*	-316	12	66*	/	25	31	41	46	30
COc1cccc(/C=N/NC(=S)Nc2cccc(C(=O)O)c2)c1O	37	95*	98*	-203	87*	97*	35	98*	99*	102*	97*	84*
Cc1cc(N(C)C)ccc1N=Nc1ccc(N)cc1	/	34	26	35	45	46	/	/	/	/	/	/
O=C(Nc1nc(=O)c2ccccc2s1)c1ccccc1	26	43	41	19	34	60*	33	20	53*	17	27	11
COc1cc(/C=C2/C(=O)N(c3ccc(C(=O)O)cc3)N=C2C)cc(OC)c1O	/	8	47	24	1	31	/	/	/	/	/	/
COCCNc1cc(C)nc2cc(-c3ccc(C)cc3)nn12	14	-4	-1	-411	10	-6	/	/	/	/	/	/
SMILES	PPC-1+TRAIL kill	SENP8 block-1	SENP7 inh	SENP8 block-2	TRAIL sens C8	SENP6 block	PPC-1 tox	SENP8 confirm	SENP6 conf	SENP7 conf	Casp3 select	SENP luc ctr
OC(Cc1ccnc2ccccc12)C(Cl)(Cl)Cl (stereo unspecified)	/	/	/	21	20	/	/	/	/	/	/	/
CC(=O)c1cc(C#N)c(SCC(=O)O)nc1C	-11	1	10	11	0	9	/	/	/	/	/	/
CCOC(=O)/C=C(\C)N1N=C(c2ccccc2)CC1c1ccccc1 (stereo unspecified)	20	21	21	-98	-2	52*	/	9	35	75*	29	28
Fc1cccc2sc(N3CCOCC3)nc12	-3	-9	4	3	9	-23	/	/	/	/	/	/
CCN(CC)C(=O)c1csc(COCCO)n1	/	/	/	5	-3	/	/	/	/	/	/	/
O=C(Nc1ccc(N2CCCCC2)cc1)c1ccccc1	66*	75*	90*	14	74*	84*	61*	5	85*	98*	92*	29
Brc1ccc(-c2nc(N/N=C/c3cccnc3)c3ccccc3n2)cc1	88*	85*	90*	-105	91*	90*	87*	5	5	2	5	3
CC(=Nc1ccc(C)cc1)c1sc2ccccc2c1O	43	90*	96*	-53	62*	94*	/	95*	96*	101*	85*	48
COc1ccc(Cn2c(N)c(C#N)c3nc4ccccc4nc32)cc1OC	0	16	14	i	-22	34	/	/	/	/	/	/
Cc1csc(NC(=O)c2cc3c(s2)CCC3)n1	51*	82*	87*	-78	84*	90*	47	89*	88*	99*	89*	91*

Screening results: PubChem, Sanford-Burnham Center for Chemical Genomics
